Screening results from PubChem.
Giardia killer: Giardia lamblia killing; Giardia lamblia trophozoite viability; activity change, % at 7.66 µM, hits read low; 340,000 compounds, 0.15% hits; in the data active means activity change below about -80%; inconclusive means between about -30% and that limit;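 further: parasites exposed to compound for two days anaerobically before the ATP read; on the % scale 0 is the no-effect control and ±100 the full control effect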
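Trophozoites 100 cells/well + cpd; 48 hrs, 37 deg C, anaerobic. ATPLite 1-Step added, 15-30 min RT, luminescence read (ATP-based viability).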
ATXN2 expr inh: reduces ATXN2 reporter expression in HEK-293 cells. HEK-293 ATXN2-luciferase reporter, luminescence, 24 h. Potency, µM (top dose mostly 57 µM), inactives show at the top dose activity change, negative = inhibition, hits mostly inhibitors. 360,000 compounds, 0.72% hits; further: potency means the concentration at half of the fitted maximal effect; on the % scale 0 is the no-effect control and ±100 the full control effect; nearly all actives have a fitted effect of over 55% in size
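qHTS (up to 57 uM final) was run with 24 h compound exposure of reporter cells at 37 °C. Each well was multiplexed: SteadyGlo luminescence measured ATXN2-luciferase expression after a fluorogenic Gly-Phe-AFC viability readout (25 uM final).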
TGFb SMAD3 inh: blocks TGF-b signaling; Potency, µM (doses to about 46.1 µM), without a hit: top-dose activity, negative = inhibition, hits mostly inhibitors; HepG2 CAGA-GFP TGF-b/SMAD3 reporter, GFP fluorescence, 18 h; TGF-beta stimulated, 500 pg/mL final; 410,000 compounds, 1.2% hits; AID 588855; further: potency means the concentration at half of the fitted maximal effect; on the % scale 0 is the no-effect control and ±100 the full control effect; nearly all actives have a fitted effect of over 65% in size
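HEPG2 CAGA-GFP cells (1000/well, DMEM with 1% FBS) were pre-incubated 2 h at 37 degrees C, given compound by pin tool, then stimulated with TGF-beta at 500 pg/mL final for 18 h before per-cell GFP fluorescence imaging.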
HepG2 tox: counter-screen for TGF-b inhibitors: cytotoxicity in HepG2 cells; HepG2 CAGA-GFP viability, ATP luminescence, 18 h; Potency, µM (series often up to 46.1 µM), without a hit: at the top dose activity change, negative = cytotoxicity, usual class: cytotoxic; 410,000 compounds, 0.76% hits; AID 588856; further: potency means the concentration at half of the fitted maximal effect
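HepG2 CAGA-GFP cells (1000/well, DMEM with 1% FBS) received compound, then TGF-beta at 500 pg/mL final, and were incubated 18 hours at 37 degrees C. Viability was read by CellTiter-Glo luminescence. Media-only wells were set as complete cell-killing and DMSO as no toxicity.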
ATXN viability: reduces viability in counter-screen for ATXN expression inhibitors | Potency, µM (doses to about 56.7 µM), most hits filed as cytotoxic | S2 cells (HEK-293 line with an ATXN2-luciferase reporter) viability, CellTiter-Fluor protease fluorescence, 24 h | AID 651635 | 400,000 compounds, 0.49% hits; further: potency means the concentration at half of the fitted maximal effect; nearly all actives have a fitted effect of over 40% in size
uPA generation: blocks generation of uPA at the cell surface; cell surface uPA generation assay, qHTS; Potency, µM (top dose mostly 38.3 µM), without a hit: at the highest dose activity change, negative = inhibition, most hits filed as inhibitors; 330,000 compounds, 0.31% hits; active means well fitted inhibition curve with a large enough effect; inconclusive means small, poorly fitted or top-dose-only effect; inactive means no such curve, though single readings can be large or run the other way; tested in mouse RAW 264.7 cells; further: potency means the concentration at half of the fitted maximal effect; on the % scale 0 is the no-effect control and ±100 the full control effect; nearly all actives have a fitted effect of over 55% in size
Active calls of the source: *; i = inactive; ? = inconclusive; . = no result given. Compounds with a hit are over-represented: about 2.6% of the library has one in this group of screens. Unless noted, the call rests on the fitted dose curve; in most records, active means well fitted curve in the direction sought with a large enough effect; inconclusive means small, poorly fitted or top-dose-only effect, or another doubt; inactive means no such curve, though single readings can be large; an effect the other way counts as inactive or inconclusive.

SMILES	Giardia killer	ATXN2 expr inh	TGFb SMAD3 inh	HepG2 tox	ATXN viability	uPA generation
O=C1c2[nH]nc(-c3ccccc3O)c2C(c2ccccc2)N1Cc1ccco1 (stereo not drawn)	1.8	-0.5%	?	-64.6%	?	-4.3%
CCOc1ccc(CCNC(=O)Cn2c(-c3cccs3)cc3cc(F)ccc32)cc1OCC	.	22.4µM*	?	-62.4%	11.2µM*	.
CCN1/C(=C/c2ccc3cc(C)ccc3[n+]2CC)Sc2cc(C)ccc21	8.5	?	120.3%	-77.2%	.	1µM*
O=C(NCC1(N2CCCCC2)CCCCC1)c1ccc(-n2cc(NC(=O)c3cccnc3)cn2)cc1	.	.	.	.	i	.
O=C1CC(=O)N(CCNc2ncc(C(F)(F)F)cc2Cl)C(=O)N1	2.0	-7.8%	54.0%	0.6%	i	7.9%
O=C(Nc1nnc(S(=O)(=O)N2CCc3ccccc32)s1)c1cccc(Cl)c1	.	?	7.94µM*	-46.4%	i	.
Cc1ccc2nc(-c3ccc(NC(=O)CSc4ccccc4)cc3)[nH]c2c1	-0.2	-0.7%	-17.6%	-63.0%	i	-13.2%
Oc1[nH]c2ccc(Br)cc2c1N=NC(=S)Nc1ccc(F)cc1	10.7	-30.3%	10µM*	-65.3%	?	-8.2%
COc1cc(C)c(CN2CCOc3ccc(C(O)c4cccnc4)cc3C2)cc1C (stereo not drawn)	.	.	.	.	i	.
N#Cc1c(NC(=O)c2cccc3ccccc23)sc2c1CCCC2	.	11.9%	.	.	.	.
N#CC1=C(N)NC(=S)C(C(N)=O)C1c1ccc(Cl)cc1Cl (stereo not drawn)	5.4	?	?	7.08µM*	23.8µM*	-8.5%
FC(F)(F)c1cccc(-c2cc3nc(NC4CCCCC4)ccn3n2)c1	.	?	15.8µM*	-86.7%	?	.
c1ccc(-c2cn3c(n2)-c2ccccc2C3)cc1	?	0.4%	-20.2%	-64.2%	?	6.31µM*
Cc1cnc(SCC2CCCO2)nc1C1CCCN(Cc2nc(-c3ccccc3)cs2)C1 (stereo not drawn)	.	.	.	.	i	.
CN(C)CC(C)(C)CNc1nn2c(-c3ccccc3)nnc2cc1C1CCC1	.	0.769µM*	.	.	.	.
CC(C)N1CCc2c(sc(NC(=O)c3ccc(S(=O)(=O)N4CCOCC4)cc3)c2C(N)=O)C1	-18.0	-37.1%	-2.7%	-21.0%	?	-2.1%
O=[N+]([O-])c1ccc(O)c(C(C#Cc2ccccc2)N2CCOCC2)c1 (stereo not drawn)	7.5	23.4%	12.6µM*	-3.7%	i	-1.9%
COc1cccc(NC(=O)Cn2c(=O)n(-c3ccc(Cl)cc3)c(=O)c3sc4ccccc4c32)c1	.	.	0.0%	-23.9%	.	.
COCCOC(=O)c1[nH]c2c(c1C)C(=O)CC(c1ccc(F)cc1)C2 (stereo not drawn)	-12.2	-17.0%	5.3%	-2.5%	?	?
Cc1cc(=O)[nH]c2ccc([N+](=O)[O-])cc12	.	.	-12.8%	6.0%	.	.
O=C(COC(=O)c1ccccc1OCc1cccc(Br)c1)Nc1ccc(Br)cc1	.	.	-1.4%	1.9%	.	.
CN1CCN(c2nc(Nc3ccc(F)cc3)nc(Nc3ccc(F)cc3)n2)CC1	1.4	25.1µM*	?	12.6µM*	?	?
Cc1c(C(=O)N/N=C/c2c(O)ccc3ccccc23)nnn1-c1nonc1N	32.1	1.58µM*	-17.6%	-27.1%	?	-13.8%
CCC(CO)Oc1cc(NCc2cccc(Cl)c2)c2ncn(C(C)C)c2c1 (stereo not drawn)	-7.9	?	20µM*	-76.1%	?	?
CC12CCC(C(=O)Nc3ncc([N+](=O)[O-])s3)(OC1=O)C2(C)C (stereo not drawn)	-85.9*	-3.0%	-11.2%	-2.4%	i	.
SMILES	Giardia killer	ATXN2 expr inh	TGFb SMAD3 inh	HepG2 tox	ATXN viability	uPA generation
CC(C)[C@H](NC(=O)OC(C)(C)C)c1nnc(S(=O)(=O)Cc2c(F)cccc2Cl)o1	3.8	?	11.2µM*	20µM*	.	?
CCOC(=O)c1c(NC(=O)/C=C\C(=O)O)sc(C)c1-c1ccccc1	-7.5	?	25.0%	4.6%	i	-4.6%
CC1(C)CCC[C@@]2(C)[C@@H]1CC[C@@]1(C)OC(=O)C[C@H]21	.	-16.1%	.	.	.	.
CCC(=C(c1ccc(OC)cc1)c1ccc(OC)cc1)c1cn(CC(O)CN2CCN(C)CC2)c2ccccc12 (stereo not drawn)	5.2	?	?	12.6µM*	.	3.1%
COc1cc2sc(-c3ccccc3OC)c(-c3ccc(OCCN4CCOCC4)cc3)c2cc1OC	-16.6	-19.4%	24.2%	-15.9%	?	?
CCc1cc(-c2nc(N)ncc2-c2ccc(Br)cc2)c(O)cc1OC	-9.0	-15.4%	?	22.4µM*	i	0.5%
N=C1/C(=C/c2cccn2-c2ccc([N+](=O)[O-])cc2)C(=O)N=C2SC=CN12	5.6	-4.4%	3.5%	1.6%	i	-2.9%
COc1cc(-c2nnc(SCCOc3ccc(Cl)cc3C)o2)cc(OC)c1OC	.	-3.7%	0.0%	11.2µM*	i	.
CCCCCOC(=O)Nc1nc(=O)n([C@@H]2O[C@H](C)[C@@H](O)C2O)cc1F (stereo partly drawn)	.	-9.6%	.	.	.	.
Cc1ccc(S(=O)(=O)N2C[C@H]3[C@H]4C(=O)N(Cc5ccccc5)C(=O)[C@H]4CC(=O)[C@H]3[C@@H]2c2cccc3ccccc23)cc1	.	1.3%	?	-5.1%	i	.
Cn1cc(C=CC(=O)c2cccc(F)c2)cc1C=CC(=O)NO	.	35.6%	.	.	.	.
CCOC(=O)N1CCN(C2=C(NS(=O)(=O)c3ccc(C)cc3)C(=O)c3ccccc3C2=O)CC1	-4.1	.	22.4µM*	-97.8%	31.6µM*	?
COc1cccc(CC(=O)NCC2Cc3cc(Cl)cc(-c4ncccn4)c3O2)c1 (stereo not drawn)	.	.	.	.	i	.
CCCCN1C2=NC(c3ccccc3)CN2c2ccccc21 (stereo not drawn)	18.5	-30.6%	-5.3%	6.31µM*	i	-3.8%
CCCCN(CCCNc1ncnc2nc[nH]c12)c1ccccc1	-7.6	?	?	3.16µM*	?	-1.9%
CC1CC(C)CN(CCCNC(=O)c2cc3c(s2)-c2ccccc2OC3)C1 (stereo not drawn)	3.8	25.1µM*	?	-82.1%	?	?
